Data reported in PubChem BioAssay AID485364 (National Center for Advancing Translational Sciences (NCATS), 2010).
Among all 360,000 compounds or so, about 11,000 (3.1%) were called active. Not shown: some 4% with an inconclusive outcome. Calls come from the whole dose curve; as a rule, active = well fitted inhibition curve with a large enough effect; inconclusive = small, poorly fitted or top-dose-only effect; inactive = no such curve, though single readings can be large or run the other way. The entries come from a sample that favours actives as a whole. A call without a number means that no potency is given here.

The molecules below were run against Schistosoma mansoni thioredoxin glutathione reductase (TGR) (UniProt Q962Y6) (assay: qHTS Assay for the Inhibitors of Schistosoma Mansoni Peroxiredoxins). Details: purified TGR, DTNB reduction, TNB absorbance 405 nm; series mostly up to 114 µM.
Summary of the method: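 Kinetic colorimetric format: TGR-catalysed, NADPH-driven DTNB reduction monitored via TNB absorbance. Enzyme dispensed at 20 nM; compound exposure 15 min at room temperature before reaction start.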
Note: nearly all actives have a fitted effect of over 60% in size.
Potency is the fitted concentration of half-maximal effect.

SMILES	Potency
COc1ccc(NC(=O)N2CCCn3nc(C)cc32)cc1OC	inactive
CCS(=O)(=O)N1CCC(n2c(C)nc3cccnc32)CC1	inactive
CCC1=Nc2cc(C(=O)NCCCN3CCOCC3)ccc2Sc2ccc(Br)cc21	inactive
CCC(=O)Nc1cccc(-c2nc3cc(C)ccc3o2)c1	inactive
Cc1nc2ccccn2c(=O)c1NC(=O)c1cccs1	inactive
COc1ccc(N2C(=O)CC(Sc3n[nH]c(-c4ccc(C)cc4)n3)C2=O)cc1 (stereo not drawn)	0.708 µM (active)
CC/C(O)=N\S(=O)(=O)c1ccc(N=NN(C)C)cc1	inactive
O=S(=O)(c1ccc(Cl)cc1)c1nnn2c1nc(NC1CCCC1)c1sccc12	inactive
Cc1ccccc1NC(=S)NNC(=O)c1cccc(Br)c1	inactive
COc1ccc(OCC(=O)Nc2cccc(C(=O)OCc3cc(=O)n4nc(C)sc4n3)c2)cc1	inactive
Cc1ccc(C(=O)NC(=S)Nc2ccccc2C)cc1	31.6 µM (active)
CCOC(=O)c1cccc(NC(=O)Cn2cnc3nc4c(cc3c2=O)CCCC4)c1	inactive
CCc1cccc(C)c1Nc1c(-c2ccc(N(C)C)cc2)nc2ncccn12	inactive
CCCCn1c(CNC(=O)C23CC4CC(CC(C4)C2)C3)nnc1SCC(=O)Nc1ccc(C)cc1	inactive
CC(C(=O)NC1CCCC1)N1CCN(S(=O)(=O)c2ccccc2Cl)CC1 (stereo not drawn)	35.5 µM (active)
CSc1ccc(CCNC(=O)c2cnn(-c3ccccc3)c2-n2cccc2)cc1	inactive
CCCN(CCC)C(=O)Cn1c(=O)n(-c2ccc(Cl)cc2)c(=O)c2c3c(sc21)CCCCC3	inactive
CCOC(=O)c1c(N)n(-c2cccc(C)c2C)c2nc3ccccc3nc12	inactive
C[C@@H]1NC(=O)c2cc([N+](=O)[O-])cc(F)c2NCCC[C@@H](C(N)=O)NC(=O)[C@H](CC(N)=O)NC1=O	inactive
CCCOc1ccc(C2c3c(-c4ccccc4O)n[nH]c3C(=O)N2Cc2cccnc2)cc1 (stereo not drawn)	inactive

SMILES	Potency
Cc1ccc(CNC(=O)C(=O)c2cn(CC(=O)N3CCCC3)c3ccccc23)cc1	inactive
Cc1nnc(SCc2cc(=O)c3cc(F)ccc3[nH]2)n1C	inactive
CSc1ccc(CCNC(=O)c2ccc3c(c2)nc2n3CCOC2)cc1	inactive
Oc1c(CN2CCCC2)cc(COCc2ccccc2)c2cccnc12	22.4 µM (active)
Cc1c(NS(=O)(=O)c2ccc(Cl)cc2)c(=O)n(-c2ccccc2)n1C	inactive
O=C(Nc1cc(C(F)(F)F)ccc1Cl)c1cc2nc(-c3ccc4c(c3)OCO4)cc(C(F)(F)F)n2n1	inactive
Oc1c(C=Nc2cccc3nsnc23)ccc2ccccc12	7.94 µM (active)
O=C(CC1C(=O)NCCN1Cc1ccc(-c2ccccc2)cc1)NCC1CCOCC1 (stereo not drawn)	inactive
Cc1ccccc1NC(=O)CN1C(=O)C(C)(C)c2ccccc21	inactive
O=C(NCCc1ccccc1)c1ccc2c(c1)N(Cc1ccc(F)cc1)C(=O)c1ccccc1S2(=O)=O	inactive
Cc1nc2c(c(C)nn2-c2ccccc2)c(C)c1CCC(=O)NCCc1ccc(Cl)cc1	inactive
Cc1ccc(NC2=C(c3ccc(C(F)(F)F)cc3)C(=O)c3ccccc32)cc1F	inactive
O=C(Nc1cccc(-c2nc3ccccc3o2)c1)c1cccc(Br)c1	inactive
CC(=O)Nc1ccc(NS(=O)(=O)c2ccc3c(c2)NC(=O)CC(=O)N3)cc1	inactive
Brc1ccc(CSc2ccc(-c3ccco3)nn2)cc1	17.8 µM (active)
COc1ccc2oc(-c3cccc(NC(=O)CSc4ccc(Cl)cc4)c3)nc2c1	inactive
O=c1c2ccccc2n(Cc2cccc(Cl)c2)c(=O)n1Cc1ccccc1	inactive
CCOc1cc2[nH]c(=O)n(Cc3ccc(C(=O)NCCN(CC)CC)cc3)c(=O)c2cc1OCC	inactive
Oc1ccc(CNc2ccccc2O)cc1	20 µM (active)
Cc1ccc(C(=O)Cn2cc([N+](=O)[O-])nc2C)cc1	inactive

SMILES	Potency
Cc1cccc(N2CCN(C(=O)Cn3ncc4c5ccccc5n(C)c4c3=O)CC2C)c1 (stereo not drawn)	inactive
CCC(C)n1c(-c2cc(OC)c(OC)c(OC)c2)nc2nc3ccccc3nc21 (stereo not drawn)	inactive
COc1ccc(/C(C)=N/NC(=O)c2ccc3nc[nH]c3c2)cc1	inactive
O=C(NCC(c1ccco1)S(=O)(=O)c1cccs1)c1ccc(F)cc1 (stereo not drawn)	7.08 µM (active)
CN(C)S(=O)(=O)c1ccc(C(=O)N(Cc2cccnc2)c2nc3c(F)cc(F)cc3s2)cc1	inactive
CN(Cc1ccccc1)C(=O)c1cn(C)c2ccc(S(=O)(=O)N3CCCCC3)cc2c1=O	inactive
CC(C)N(C)C(=O)CCc1nnc(CCc2c[nH]c3ccccc23)o1	inactive
O=S(=O)(Nc1ccc2nc(-c3cccc(Cl)c3)oc2c1)c1ccccc1	inactive
Cc1n[nH]c(=O)c2c(NC(=O)COC(=O)c3ncc(Cl)c(Cl)c3Cl)oc(C)c12	15.8 µM (active)
Cc1ccc(-c2nnc(SCc3ccccc3C)o2)cc1	inactive
O=C(Nc1ccc(Cl)cc1)C1c2cccc[n+]2CC(=O)N1Cc1ccc2c(c1)OCO2 (stereo not drawn)	20 µM (active)
COc1ccccc1CNCc1ccc(C(=O)O)s1	inactive
CC1CN(S(=O)(=O)c2ccc(C(=O)Nc3sccc3C(N)=O)cc2)CC(C)O1 (stereo not drawn)	inactive
CN(C)Cc1c(C#N)c2ccccc2n1C	inactive
CCN(CC)c1ccc(C2C(C(N)=O)=C(C)Nc3nc(SCc4ccccc4)nn32)cc1 (stereo not drawn)	inactive
O=C(NC1CCCCCC1)c1cccnc1Sc1ccc(Cl)cc1	inactive
O=C(CCN1C(=O)c2ccccc2C1=O)Nc1cccc(F)c1	inactive
O=C(CSc1nnc(-c2cccnc2)n1Cc1ccco1)c1ccc(Cl)c(Cl)c1	22.4 µM (active)
